These results are taken from PubChem BioAssay (NCATS).

Inconclusive results are not listed. Calls of active or inactive are those of the source. Calls come from the whole dose curve; as a rule, active = well fitted cell-killing curve with a large enough effect; inconclusive = small, poorly fitted or top-dose-only effect, or effect the other way; inactive = no such curve, though single readings can be large or run the other way.
Potency is the fitted concentration of half-maximal effect.

This assay in a line: Quantitative High-Throughput drug screen in 47 multiple myeloma cell lines against the NCATS MIPE library collection: SKMM1_PLB cell viability assay (AID 1919863). For viability: series mostly up to about 46 µM. Note: nearly all actives have a fitted effect of over 35% in size. To be noted: SKMM1 myeloma viability, CellTiter-Glo ATP, 48 h; viability: stronger effect = lower value. An excerpt: PI: Beverly A. Mock Ph.D.
Laboratory of Cancer Biology and Genetics,
Center for Cancer Research, National Cancer Institute,
National Institute of Health, Bethesda, Maryland
Drug resistance and disease progression are common in multiple myeloma (MM) patients, underscoring the need for new therapeutic combinations. […] We hypothesized that effective combinations would reduce MYC expression and enhance p16 activity. […] These preclinical data identify potentially useful drug combinations for evaluation in drug-resistant MM and reveal potential mechanisms of combined drug sensitivity.
Described herein is the primary MIPE qHTS used to cherrypick compounds. Validated compounds were then further tested for potential synergistic activiy.
[1] Peat TJ, Gaikwad SM, Dubois W, Gyabaah-Kessie N, Zhang S, Gorjifard S, Phyo Z, Andres M, Hughitt VK, Simpson RM, Miller MA, Girvin AT, Taylor A, Williams D, D'Antonio N, Zhang Y, Rajagopalan A, Flietner E, Wilson K, Zhang X, Shinn P, Klumpp-Thomas C, McKnight C, Itkin Z, Chen L, Kazandijian D, Zhang J, Michalowski AM, Simmons JK, Keats J, Thomas CJ, Mock BA. Drug combinations identified by high-throughput screening promote cell cycle transition and upregulate Smad pathways in myeloma. Cancer Lett. 2023 Aug 1;568:216284. doi: 10.1016/j.canlet.2023.216284. Epub 2023 Jun 24. PMID: 37356470; PMCID: PMC10408729.
SEQUENCE No. (e.g., 1, 2, 3, etc.); […] (e.g., Cells, Incubation, Reagent, etc.); VALUE and DESCRIPTION.
1; Cells; 5 uL; white, solid bottom 1536-well Greiner assay plate.
2; Compounds; 23 nL; Kalypsis pin tool (Wako USA) equipped with a 1536-well pin head to transfer to the assay plates.
3; Incubation; 48 hours; 37C incubation.
4; Reagent;5uL; CellTiter Glo (Promega).
5; Detector; 425V; Luminescence; Viewlux PerkinElmer.
NOTES (numbers refer to Sequence numbers above)
1. The cell-based screening methods employed in this study were like those previously published. Briefly, the corresponding myeloma cell lines were screened in 1,536-well plates with 500 cells, 5-uL per well for inhibition of cell viability (assessed by measuring ATP levels with CellTiterGlo).
2. NCATS MIPE 4.0 library of approved and investigational drugs were added using the Kalypsis pin tool. Wells treated with DMSO only for 100% viability and media only for 0% viability were used as controls.
3. The assay plates were covered and incubated for 48 hours in a 37C, 5% CO2 incubator with controlled humidity.
4. After 48 hours, CellTilter-GloTM luminescent substrate mix (Promega) reagent was added to the assay plate and plates we incubated for 5 min at room temperature.
5. Signal was measured as median relative luminescence units on a ViewLux (PerkinElmer) multiplate reader.
[1] Heske CM, Davis MI, Baumgart JT, Wilson K, Gormally MV, Chen L, Zhang X, Ceribelli M, Duveau DY, Guha R, Ferrer M, Arnaldez FI, Ji J, Tran HL, Zhang Y, Mendoza A, Helman LJ, Thomas CJ. Matrix Screen Identifies Synergistic Combination of PARP Inhibitors and Nicotinamide Phosphoribosyltransferase (NAMPT) Inhibitors in Ewing Sarcoma. Clin Cancer Res. 2017 Dec 1;23(23):7301-7311. doi: 10.1158/1078-0432.CCR-17-1121. Epub 2017 Sep 12. PMID: 28899971; PMCID: PMC6636827.
A general note: In ATP-based viability assays light output follows the ATP content of the culture.
`O=c1[nH]c(=O)n([C@H]2C[C@@H](O)[C@@H](CO)O2)cc1I`: the viability was 119% (inactive).
Turning to `CN[C@H]1[C@@H](O[C@@H]2[C@H](O[C@@H]3[C@@H](O)[C@@H](O)[C@@H](N=C(N)N)[C@@H](O)[C@@H]3N=C(N)N)O[C@H](C)[C@@]2(O)C=O)O[C@@H](CO)[C@@H](O)[C@H]1O`, the Potency is 0.946 µM (active).
For the compound `CC(=O)Nc1cccc(-n2c(=O)n(C3CC3)c(=O)c3c(Nc4ccc(I)cc4F)n(C)c(=O)c(C)c32)c1`, the Potency is 3.72 µM (active).
Regarding `O=C(O)C1=CO[C@@H](O[C@@H]2O[C@H](CO)[C@H](O)[C@H](O)[C@H]2O)[C@@H]2C(CO)=CC[C@H]12`, the viability was 118% (inactive).
With `CCC[C@H](N[C@@H](C)C(=O)N1[C@@H]2CCCC[C@H]2C[C@H]1C(=O)O)C(=O)OCC`, the Potency is 18.7 µM (active).
On the same count and under the same terms, the value for `CC(C)c1c(C(=O)Nc2ccccc2)c(-c2ccccc2)c(-c2ccc(F)cc2)n1CC[C@H](O)C[C@@H](O)CC(=O)O` was 18.7 µM (active).
For `O=C(Nc1ccccc1)Nc1ccc(-c2ccc(C(=O)[C@H]3CCC[C@H]3C(=O)O)cc2)cc1`, the viability was 114% (inactive).
On to `C[C@@H]1[C@H](O)[C@@H](C)C=CC=CC=CC=CC=CC=CC=C[C@H](O[C@@H]2O[C@H](C)[C@H](O)[C@H](N)[C@@H]2O)C[C@@H]2O[C@](O)(C[C@@H](O)C[C@@H](O)[C@H](O)CC[C@@H](O)C[C@@H](O)CC(=O)O[C@H]1C)C[C@H](O)[C@@H]2C(=O)O`, for which the Potency is 5.26 µM (active).
With `CC1=C(CC(=O)O)c2cc(F)ccc2C1=Cc1ccc(S(C)=O)cc1` (stereo not given), the viability is 92.7% (inactive).
`CC(C)(CO)[C@@H](O)C(=O)NCCC(=O)O`: the viability was 102% (inactive).
Take `CC1(C)OC2CC3C4CC(F)C5=CC(=O)C=CC5(C)C4C(O)CC3(C)[C@]2(C(=O)CO)O1` (stereo not given in full): the viability is 131% (inactive).
On the same count and under the same terms, in the case of `C[C@@H]1C[C@H]2[C@@H]3CCC4=CC(=O)C=C[C@]4(C)[C@@]3(F)[C@@H](O)C[C@]2(C)[C@@]1(O)C(=O)CO` it was 118% (inactive); in that of `Nc1ncnc2c1ncn2[C@@H]1O[C@H](CO)[C@@H](O)[C@@H]1O`, 106% (inactive).
With `CC[C@H](CC#N)OC(=O)N[C@@H](C)c1cccc(NC(=O)Nc2ccc(-c3cnco3)c(OC)c2)c1`, the Potency is 1.18 µM (active).
On the same count and under the same terms, in the case of `NC(=O)c1noc([C@H](CCCC2CCCCC2)CC(=O)NO)n1` it was 13.2 µM (active).
Still for that read-out and setting: the value for `CN(C)c1ccc(-c2nc3ncc(Cl)c(N4CCN(CC(=O)Nc5nccs5)CC4)c3[nH]2)cc1` was 14.8 µM (active).
For `Cc1cn([C@@H]2C[C@@H](O)[C@H](CO)O2)c(=O)[nH]c1=O`, the viability was 137% (inactive).
The same measure, in the same setting: in the case of `Nc1ccn([C@@H]2O[C@H](CO)[C@@H](O)[C@H]2O)c(=O)n1` it was 113% (inactive); in that of `C[C@@H](O)[C@H]1C(=O)N2C(C(=O)OCOC(=O)C(C)(C)C)=C(SC3CN(C4=NCCS4)C3)[C@H](C)[C@H]12`, 111% (inactive).
As for `CN1CCc2c(n(Cc3ccc(C(=O)NO)cc3)c3ccccc23)C1`, the Potency is 5.9 µM (active).
Same read-out and setting: the value for `O=C(O)Cc1cccc(OCCCN(Cc2cccc(C(F)(F)F)c2Cl)CC(c2ccccc2)c2ccccc2)c1` was 11.8 µM (active); that for `CCC(C)SSc1ncc[nH]1` (stereo not given) was 11.8 µM (active).
On the same count and under the same terms, the value for `CN(C)CCN(C)C(=O)c1ccc(NC(=O)Nc2ccc(-c3nc(N4CCOCC4)c4ccn(CC(F)(F)F)c4n3)cc2)cc1` was 0.209 µM (active); that for `CC[C@]1(O)C[C@H]2CN(CCC3=c4ccccc4=N[C]3[C@@](C(=O)OC)(c3cc4c(cc3OC)N(C)[C@H]3[C@@](O)(C(N)=O)[C@H](O)[C@]5(CC)C=CCN6CC[C@]43[C@@H]65)C2)C1` was 0.0148 µM (active).
Same read-out and setting: in the case of `COc1ccc(-c2oc3c(CC=C(C)C)c(O)cc(O)c3c(=O)c2O)cc1` it was 20.9 µM (active); in that of `Nc1ccc(-c2ccc3ncc4ccc(=O)n(-c5cccc(C(F)(F)F)c5)c4c3c2)cn1`, 0.0053 µM (active); in that of `CN(C)CC[C@H](CSc1ccccc1)Nc1ccc(S(=O)(=O)NC(=O)c2ccc(N3CCN(Cc4ccccc4-c4ccc(Cl)cc4)CC3)cc2)cc1[N+](=O)[O-]`, 18.7 µM (active).
Turning to `NC[C@H]1O[C@H](O[C@@H]2[C@@H](O)[C@@H](O[C@H]3O[C@H](CO)[C@@H](O)[C@H](N)[C@@H]3O)[C@H](N)C[C@@H]2N)[C@H](O)[C@@H](O)[C@H]1O`, the viability is 120% (inactive).
Same read-out and setting: the value for `CCC(=O)OCC(=O)[C@@]1(OC(=O)CC)[C@@H](C)C[C@@H]2[C@H]3CCC4=CC(=O)C=C[C@]4(C)[C@@]3(F)[C@@H](O)C[C@@]21C` was 97.1% (inactive).
As for `O=C(CC12CC3CC(CC(C3)C1)C2)Nc1cccc2nc(NCCNCCO)ccc12`, the Potency is 16.6 µM (active).
For `O=C(Nc1ncc(SCCN2CCCC2)s1)[C@]1(c2ccc(S(=O)(=O)C3CC3)cc2)C[C@@H]1C1CCCCC1`, the Potency was 23.5 µM (active).
In the case of `C[C@@]1(C(=O)Nc2ccc(F)nc2)CCCN1c1nc(Nc2cc(C3CC3)[nH]n2)c2cccn2n1`, the Potency was 1.48 µM (active).
The same measure, in the same setting: in the case of `O=C1Nc2ccc(I)cc2C1=Cc1cc(Br)c(O)c(Br)c1` it was 18.7 µM (active).
Same read-out and setting: in the case of `CO[C@@H]1C(N(C)C(=O)c2ccccc2)C[C@H]2O[C@]1(C)n1c3ccccc3c3c4c(c5c6ccccc6n2c5c31)C(=O)NC4=O` (stereo not given in full) it was 11.8 µM (active).
On the same count and under the same terms, in the case of `C[C@@H](NC(=O)c1ncnc(N)c1Cl)c1ncc(C(=O)Nc2cc(C(F)(F)F)c(Cl)cn2)s1` it was 16.6 µM (active).
Take `CCc1cccc(CC)c1NC(=O)N1Cc2[nH]nc(NC(=O)c3ccc(N4CCN(C)CC4)cc3)c2C1`: the Potency is 2.64 µM (active).
As for `CS(=O)(=O)c1ccc(C2=C(c3ccccc3)C(=O)OC2)cc1`, the viability is 152% (inactive).
On the same count and under the same terms, the value for `CN(C)N=Nc1nc[nH]c1C(N)=O` was 140% (inactive).
As to `O=C(Nc1cccc(Cl)c1)Nc1ncc(CCNc2ncnc3ccsc23)s1`, the Potency was 3.32 µM (active).
Regarding `O=C(NCCCCN1CCOCC1)c1cc2ccccc2o1`, the viability was 115% (inactive).

For orientation: viability means a read-out of living cells in per cent, often relative to untreated cells.
